Activity calls are given as the source filed them. How the source made its calls: active means hit-call score of the fitted dose curve at least 0.9, where 1 is the maximum; inactive means score below 0.9.
Experiments:
Details in all cases: mRNA level, 48 h; actives raise or lower the signal
[1] = read-out: 3-Hydroxy-3-Methylglutaryl-CoA Synthase 2 (HMGCS2), HMGCS2 (gene 3158); assay: LTEA_HepaRG_HMGCS2: Life Technologies and Expression Analysis (LTEA) Assay for 3-Hydroxy-3-Methylglutaryl-CoA Synthase 2 (HMGCS2) using HepaRG (AID 2283504)
Procedure, shortened: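 Differentiated human HepaRG cells were exposed in duplicate for 48 h in serum-free induction medium to eight concentrations (top 100 uM, half-log steps, 0.5% DMSO). HMGCS2 mRNA was quantified by TaqMan qRT-PCR, normalised to ACTB, GAPDH and POLR2A, then fitted bidirectionally against DMSO.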

HGF (gene 3082) = assay: LTEA_HepaRG_HGF: Life Technologies and Expression Analysis (LTEA) Assay for Hepatocyte Growth Facto (HGF) using HepaRG (AID 2283505)
Procedure, shortened: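 Differentiated human HepaRG cells in serum-free induction medium were exposed in duplicate for 48 h to eight concentrations (top 100 uM, half-log steps, 0.5% DMSO). HGF mRNA was quantified by qRT-PCR, normalized to ACTB, GAPDH and POLR2A.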

[2] = read-out: Insulin Like Growth Factor 1 (IGF1), IGF1 (gene 3479); assay: LTEA_HepaRG_IGF1: Life Technologies and Expression Analysis (LTEA) Assay for Insulin Like Growth Factor 1 (IGF1) using HepaRG (AID 2283506)
Procedure, shortened: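 Differentiated human HepaRG cells were dosed for 48 h in serum-free induction medium with 0.5% DMSO, eight half-log concentrations up to 100 uM, in duplicate. IGF1 mRNA was quantified by qRT-PCR normalized to ACTB, GAPDH, POLR2A; bidirectional fitting versus DMSO.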

[3] = read-out: Intercellular Adhesion Molecule 1 (ICAM1), ICAM1 (gene 3383); assay: LTEA_HepaRG_ICAM1: Life Technologies and Expression Analysis (LTEA) Assay for Intercellular Adhesion Molecule 1 (ICAM1) using HepaRG (AID 2283507)
Procedure, shortened: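 Differentiated HepaRG cells in serum-free induction medium were exposed in duplicate for 48 h to eight half-log concentrations up to 100 uM in 0.5% DMSO. Transcript levels were measured by qRT-PCR normalized to ACTB, GAPDH and POLR2A; bidirectional fits relative to DMSO.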

[4] = read-out: Interleukin 6 (IL6), IL6 (gene 3569); assay: LTEA_HepaRG_IL6: Life Technologies and Expression Analysis (LTEA) Assay for Interleukin 6 (IL6) using HepaRG (AID 2283509)
Procedure, shortened: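 HepaRG cells exposed in duplicate for 48 h to eight half-log concentrations, top 100 uM, in 0.5% DMSO serum-free induction medium. mRNA measured by qRT-PCR, normalized to ACTB, GAPDH and POLR2A. Bidirectional fit versus DMSO.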

[5] = read-out: Interleukin 6 Receptor (IL6R), IL6R (gene 3570); assay: LTEA_HepaRG_IL6R: Life Technologies and Expression Analysis (LTEA) Assay for Interleukin 6 Receptor (IL6R) using HepaRG (AID 2283510);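 on AC50: TaqMan qRT-PCR signal normalized to ACTB GAPDH and POLR2A housekeeping genes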
Procedure, shortened: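 Differentiated human HepaRG cells, plated 48 h then switched to serum-free induction medium, were dosed in duplicate for 48 h at eight half-log concentrations up to 100 uM in 0.5% DMSO. IL6R mRNA quantified by qRT-PCR, normalized to ACTB/GAPDH/POLR2A; bidirectional fit versus DMSO.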

[6] = read-out: Potassium channel subfamily K member 1 (KCNK1), KCNK1 (gene 3775); assay: LTEA_HepaRG_KCNK1: Life Technologies and Expression Analysis (LTEA) Assay for Potassium channel subfamily K member 1 (KCNK1) using HepaRG (AID 2283511)
Procedure, shortened: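 Differentiated HepaRG cells, 48 h exposure in serum-free induction medium with 0.5% DMSO; 8 concentrations, half-log from 100 uM, duplicate. KCNK1 mRNA by qRT-PCR, normalized to ACTB, GAPDH, POLR2A; bidirectional fit vs DMSO.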

[7] = read-out: Keratin 19 (KRT19), KRT19 (gene 3880); assay: LTEA_HepaRG_KRT19: Life Technologies and Expression Analysis (LTEA) Assay for Keratin 19 (KRT19) using HepaRG (AID 2283512)
Procedure, shortened: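 Differentiated human HepaRG cells, plated 48 h, were exposed in duplicate for 48 h in serum-free induction medium to eight half-log concentrations up to 100 uM in 0.5% DMSO. KRT19 mRNA was quantified by qRT-PCR, normalized to ACTB, GAPDH and POLR2A, and fitted bidirectionally versus DMSO.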

[8] = read-out: JUN Transcription Factor, JUN (gene 3725); assay: LTEA_HepaRG_JUN: Life Technologies and Expression Analysis (LTEA) Assay for JUN Transcription Factor using HepaRG (AID 2283513)
Procedure, shortened: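 Differentiated HepaRG cells were exposed to chemicals for 48 h in serum-free induction medium, 8 concentrations from 100 uM in half-log steps, 0.5% DMSO vehicle, in duplicate. JUN mRNA was quantified by TaqMan qRT-PCR, normalized to ACTB, GAPDH, POLR2A.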

[9] = read-out: Lipase C (LIPC), LIPC (gene 3990); assay: LTEA_HepaRG_LIPC: Life Technologies and Expression Analysis (LTEA) Assay for Lipase C (LIPC) using HepaRG (AID 2283514)
Procedure, shortened: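 HepaRG cells, 48 h after plating, treated in duplicate for 48 h in serum-free induction medium over 8 half-log concentrations from 100 uM, 0.5% DMSO. LIPC mRNA by TaqMan qRT-PCR normalized to ACTB/GAPDH/POLR2A; bidirectional fit versus DMSO.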

[10] = read-out: Lipoprotein lipase (LPL), LPL (gene 4023); assay: LTEA_HepaRG_LPL: Life Technologies and Expression Analysis (LTEA) Assay for Lipoprotein lipase (LPL) using HepaRG (AID 2283515)
Procedure, shortened: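 Differentiated HepaRG cells, plated 48 h, then exposed 48 h in serum-free induction medium to 8 concentrations (top 100 uM, half-log steps) in 0.5% DMSO, duplicate. LPL mRNA measured by qRT-PCR, normalized to ACTB, GAPDH and POLR2A.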

[11] = read-out: matrix metalloproteinase-10 (MMP10), MMP10 (gene 4319); assay: LTEA_HepaRG_MMP10: Life Technologies and Expression Analysis (LTEA) Assay for matrix metalloproteinase-10 (MMP10) using HepaRG (AID 2283517)
Procedure, shortened: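 Differentiated HepaRG cells in serum-free induction medium exposed 48 h in duplicate to 8-point half-log series up to 100 uM in 0.5% DMSO. mRNA quantified by qRT-PCR, normalised to ACTB, GAPDH, POLR2A; bidirectional fit versus DMSO.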

MYC, MYC (gene 4609) = assay: LTEA_HepaRG_MYC: Life Technologies and Expression Analysis (LTEA) Assay for MYC using HepaRG (AID 2283518)
Procedure, shortened: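 Differentiated human HepaRG cells, plated 48 h then switched to serum-free induction medium, were exposed in duplicate for 48 h to 8-point half-log series up to 100 uM in 0.5% DMSO. MYC mRNA measured by qRT-PCR, normalized to ACTB/GAPDH/POLR2A.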

[12] = read-out: Protein phosphatase 2A (PPP2R4), PTPA (gene 5524); assay: LTEA_HepaRG_PPP2R4: Life Technologies and Expression Analysis (LTEA) Assay for Protein phosphatase 2A (PPP2R4) using HepaRG (AID 2283522)
Procedure, shortened: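 Differentiated HepaRG cells in serum-free induction medium were exposed in duplicate for 48 h to eight concentrations, top 100 uM with half-log dilutions, in 0.5% DMSO. PPP2R4 mRNA was quantified by TaqMan qRT-PCR, normalized to ACTB, GAPDH and POLR2A.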

[13] = read-out: Phosphatase and tensin (PTEN), PTEN (gene 5728); assay: LTEA_HepaRG_PTEN: Life Technologies and Expression Analysis (LTEA) Assay for Phosphatase and tensin (PTEN) using HepaRG (AID 2283523)
Procedure, shortened: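 HepaRG cells, 48 h after plating, exposed in duplicate for 48 h in serum-free induction medium to 8 half-log concentrations up to 100 uM (0.5% DMSO). PTEN mRNA by qRT-PCR, normalized to ACTB, GAPDH, POLR2A; bidirectional fit versus DMSO.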

[14] = read-out: Insulin-like growth factor-binding protein 1 (IGFBP1), IGFBP1 (gene 3484); assay: LTEA_HepaRG_IGFBP1: Life Technologies and Expression Analysis (LTEA) Assay for Insulin-like growth factor-binding protein 1 (IGFBP1) using HepaRG (AID 2283508)
Procedure, shortened: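 Differentiated human HepaRG cells in serum-free induction medium were exposed in duplicate for 48 h to eight concentrations, top 100 uM with half-log dilutions, in 0.5% DMSO. Transcript levels came from qRT-PCR normalised to ACTB, GAPDH and POLR2A, fitted bidirectionally against DMSO.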

[15] = read-out: MicroRNA 122 (MIR122), gene 406906; assay: LTEA_HepaRG_MIR122: Life Technologies and Expression Analysis (LTEA) Assay for MicroRNA 122 (MIR122) using HepaRG (AID 2283516); further: the transcript read is the microRNA miR-122
Procedure, shortened: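 Differentiated human HepaRG cells were exposed 48 h in serum-free induction medium to eight half-log concentrations (top 100 uM, 0.5% DMSO). Transcript level was measured by TaqMan qRT-PCR, normalized to ACTB, GAPDH and POLR2A, and fitted bidirectionally versus DMSO.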

[16] = read-out: Paternally Expressed 10 (PEG10), PEG10 (gene 23089); assay: LTEA_HepaRG_PEG10: Life Technologies and Expression Analysis (LTEA) Assay for Paternally Expressed 10 (PEG10) using HepaRG (AID 2283520)
Procedure, shortened: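 Differentiated HepaRG cells, plated 48 h then switched to serum-free induction medium, were exposed in duplicate for 48 h to eight half-log concentrations topping at 100 uM in 0.5% DMSO. PEG10 mRNA was quantified by TaqMan qRT-PCR, normalised to ACTB, GAPDH and POLR2A.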

[17] = read-out: Nuclear factor NF-kappa-B p105 subunit (Homo sapiens) (UniProt P19838); assay: LTEA_HepaRG_NFKB1: Life Technologies and Expression Analysis (LTEA) Assay for Nuclear Factor Kappa B Subunit 1 (NFKB1) using HepaRG (AID 2283521);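 further: TaqMan qRT-PCR transcript normalised to ACTB GAPDH and POLR2A housekeeping genes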
Procedure, shortened: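 Differentiated human HepaRG cells in serum-free induction medium with 0.5% DMSO were exposed for 48 h to eight half-log concentrations, top 100 uM, in duplicate. NFKB1 mRNA measured by Fluidigm TaqMan qRT-PCR, normalised to ACTB, GAPDH and POLR2A; bidirectional fit versus DMSO.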

[18] = read-out: matrix metalloproteinase-3 (MMP3), MMP3 (gene 4314); assay: LTEA_HepaRG_MMP3: Life Technologies and Expression Analysis (LTEA) Assay for matrix metalloproteinase-3 (MMP3) using HepaRG (AID 2283519)
Procedure, shortened: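 HepaRG cells (~100,000/well) in serum-free induction medium were dosed in duplicate for 48 h with an 8-point half-log series from 100 uM, 0.5% DMSO. MMP3 mRNA was quantified by Fluidigm TaqMan qRT-PCR, normalized to three housekeeping genes.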

Measured: AC50

Sequence of Nuclear factor NF-kappa-B p105 subunit (Homo sapiens) (P19838 whole entry, looked up): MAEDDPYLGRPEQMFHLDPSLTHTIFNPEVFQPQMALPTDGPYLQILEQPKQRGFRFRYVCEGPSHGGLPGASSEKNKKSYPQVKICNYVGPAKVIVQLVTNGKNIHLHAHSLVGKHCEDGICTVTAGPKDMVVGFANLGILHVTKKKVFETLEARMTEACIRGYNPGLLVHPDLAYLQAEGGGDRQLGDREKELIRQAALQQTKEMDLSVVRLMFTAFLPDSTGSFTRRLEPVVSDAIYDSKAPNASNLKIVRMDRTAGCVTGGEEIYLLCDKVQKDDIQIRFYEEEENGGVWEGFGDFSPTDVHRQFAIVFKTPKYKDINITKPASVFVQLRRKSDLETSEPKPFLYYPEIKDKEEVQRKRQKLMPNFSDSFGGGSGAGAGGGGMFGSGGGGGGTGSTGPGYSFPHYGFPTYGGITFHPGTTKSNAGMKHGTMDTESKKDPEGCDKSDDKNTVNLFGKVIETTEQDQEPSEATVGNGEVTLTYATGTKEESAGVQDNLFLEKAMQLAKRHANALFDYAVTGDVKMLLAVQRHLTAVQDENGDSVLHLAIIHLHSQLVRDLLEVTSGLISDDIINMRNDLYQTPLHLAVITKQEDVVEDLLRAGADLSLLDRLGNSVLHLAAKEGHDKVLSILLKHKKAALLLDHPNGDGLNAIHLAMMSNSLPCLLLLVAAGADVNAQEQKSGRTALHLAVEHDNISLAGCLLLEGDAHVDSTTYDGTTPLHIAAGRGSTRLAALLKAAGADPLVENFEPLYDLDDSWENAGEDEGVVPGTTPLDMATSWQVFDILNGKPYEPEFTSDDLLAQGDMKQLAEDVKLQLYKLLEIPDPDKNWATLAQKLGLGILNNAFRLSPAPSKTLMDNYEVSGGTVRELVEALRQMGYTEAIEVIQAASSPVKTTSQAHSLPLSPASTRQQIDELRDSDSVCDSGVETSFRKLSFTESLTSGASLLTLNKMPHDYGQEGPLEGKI

CN(C)c1ccc(N=NS(=O)(=O)O)cc1
active: [2] 26.2 µM | [5] 22.3 µM | [7] 18.9 µM
not listed: [14] | [15] | [16] | [17] | [18]
inactive: all other assays above

CC(C)CCCCCCCOC(=O)CCCCC(=O)OCCCCCCCC(C)C
not listed: [18]
inactive: all other assays above

O=C(O)c1cc(N=Nc2ccc(S(=O)(=O)Nc3ccccn3)cc2)ccc1O
not listed: [3] | [5] | [14]
inactive: all other assays above

CCCCCCc1ccc(O)cc1O
not listed: [5] | [14] | [16] | [17] | [18]
inactive: all other assays above

C1N2CN3CN1CN(C2)C3
not listed: [5] | [14] | [15]
inactive: all other assays above

COC(=O)c1ccccc1O
not listed: [3] | [5] | [14]
inactive: all other assays above

Fc1ccccc1[C@@H](F)COC1CCC(Nc2ncnc3[nH]ncc23)CC1 (some centres not stated)
inactive: [6] | [8] | [17] | [12] | [13]
active: [1] 45.2 µM | [2] 50 µM | [3] 50 µM | [14] 63.8 µM | [4] 73.7 µM | [7] 12.6 µM | [9] 50 µM | [10] 28 µM | [11] 64.7 µM | MYC, MYC (gene 4609) 34 µM | [18] 50 µM | [16] 35.8 µM

CCCCC(CC)COC(=O)CCCCCCCCC(=O)OCC(CC)CCCC (configuration not stated)
not listed: HGF (gene 3082) | [14] | [15] | [16] | [17]
inactive: all other assays above
